Results taken from PubChem BioAssay AID1159580 (chemical genetic matrix, 2015).
Several values for one entry are separate records, joined by “and”; a condition that tells them apart may be missing. Equal values may be shown once. About 2,000 (36%) of roughly 5,500 compounds were called active. Another 18% or so got no clear call; they are omitted. Rule as the data show it: active = normalized growth mostly below about 0.91 (no sharp cut-off); inconclusive = no clear call, values can overlap the other calls; inactive = mostly above about 0.92. The list shows a part of the results.

Assay: chemical genetic growth profiling, strain panel (AID 1159580);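 also: tested at 20 µM; growth read once vehicle control cultures reached saturation at 30 °C; 1 = growth at the plate median or of vehicle wells; lower values mean less growth of the strain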
Details: S. cerevisiae deletion strains, growth OD

Measured: normalized growth

COc1cc(NS(=O)(=O)c2ccc(N)cc2)nc(OC)n1
inactive: locus YAL021C, strain ccr4, hits give low values 0.976 | locus YAL026C, strain drs2, hits give low values 0.982 | locus YAL030W, strain snc1, hits give low values 0.976 | locus YBL061C, strain skt5, hits give low values 0.97 | locus YBR009C, strain hhf1, hits give low values 0.977 | locus YBR021W, strain FUR4, hits give low values 0.983 | locus YBR023C, strain chs3, hits give low values 0.977 | locus YBR171W, strain sec66, hits give low values 0.968 | locus YBR229C, strain ROT2, hits give low values 0.987 | locus YBR231C, strain swc5, hits give low values 0.971 | locus YBR279W, strain paf1, hits give low values 0.961 | locus YCL011C, strain gbp2, hits give low values 0.986 | locus YCL016C, strain dcc1, hits give low values 0.978 | locus YCL029C, strain bik1, hits give low values 0.978 | locus YCL061C, strain MRC1, hits give low values 0.97 | locus YCL069W, strain vba3, hits give low values 0.985 | locus YCR088W, strain abp1, hits give low values 0.962 | locus YDL005C, strain med2, hits give low values 0.979 | locus YDL035C, strain GPR1, hits give low values 0.976 | locus YDL040C, strain nat1, hits give low values 0.963 | locus YDL074C, strain BRE1, hits give low values 0.995 | locus YDL101C, strain DUN1, hits give low values 0.985 | locus YDL134C, strain PPH21, hits give low values 0.968 | locus YDL185W, strain tfp1, hits give low values 0.982 | locus YDL192W, strain arf1, hits give low values 0.984 | locus YDR001C, strain nth1, hits give low values 0.978 | locus YDR069C, strain doa4, hits give low values 0.957 | locus YDR101C, strain arx1, hits give low values 0.999 | locus YDR137W, strain rgp1, hits give low values 0.984 | locus YDR150W, strain NUM1, hits give low values 0.999 | locus YDR159W, strain sac3, hits give low values 0.933 | locus YDR162C, strain NBP2, hits give low values 0.98 | locus YDR195W, strain ref2 0.942 | locus YDR297W, strain sur2, hits give low values 0.983 | locus YDR318W, strain mcm21, hits give low values 0.989 | locus YDR334W, strain swr1, hits give low values 0.974 | locus YDR335W, strain msn5, hits give low values 0.981 | locus YDR388W, hits give low values 0.977 | locus YDR392W, strain spt3, hits give low values 0.984 | locus YDR502C, strain sam2, hits give low values 0.98 | locus YEL003W, strain gim4, hits give low values 0.991 | locus YEL037C, strain rad23, hits give low values 0.965 | locus YEL061C, strain CIN8 (second series), hits give low values 0.986 | locus YEL061C, strain CIN8, hits give low values 1 | locus YER015W, strain faa2, hits give low values 0.99 | locus YER016W, strain bim1, hits give low values 0.988 | locus YER110C, hits give low values 0.972 | locus YER111C, strain swi4, hits give low values 0.973 | locus YER155C, strain BEM2 (second series), hits give low values 0.95 | locus YER155C, strain BEM2, hits give low values 0.996 | locus YER167W, strain BCK2, hits give low values 0.977 | locus YFR010W, strain ubp6, hits give low values 0.976 | locus YGL078C, strain dbp3, hits give low values 0.985 | locus YGL086W, strain mad1, hits give low values 0.997 | locus YGL167C, strain pmr1, hits give low values 0.976 | locus YGL173C, strain kem1, hits give low values 0.951 | locus YGL227W, strain vid30, hits give low values 0.97 | locus YGL240W, strain doc1, hits give low values 0.97 | locus YGL248W, strain PDE1, hits give low values 1.01 | locus YGL253W, strain hxk2, hits give low values 0.977 | locus YGR078C, strain PAC10, hits give low values 1.01 | locus YGR135W, strain pre9, hits give low values 0.979 | locus YGR229C, strain SMI1, hits give low values 0.982 | locus YGR252W, strain gcn5, hits give low values 1.03 | locus YHR013C, strain ard1, hits give low values 0.988 | locus YHR027C, strain rpn1, hits give low values 0.981 | locus YHR030C, strain SLT2, hits give low values 0.986 and 0.975 | locus YHR079C, strain IRE1 (second series), hits give low values 0.991 | locus YHR079C, strain IRE1, hits give low values 0.978 | locus YHR094C, strain hxt1, hits give low values 0.98 | locus YHR129C, strain ARP1, hits give low values 0.985 | locus YHR142W, strain chs7, hits give low values 0.969 | locus YHR200W, strain rpn10, hits give low values 0.993 | locus YIL066C, strain RNR3, hits give low values 0.982 | locus YIL073C, strain SPO22, hits give low values 0.87 | locus YIL125W, strain kgd1, hits give low values 0.994 | locus YIR030C, strain dcg1, hits give low values 0.997 | locus YJL092W, strain hpr5, hits give low values 0.982 | locus YJL095W, strain BCK1 (second series), hits give low values 0.963 | locus YJL095W, strain BCK1, hits give low values 1.03 and 0.977 | locus YJL115W, strain asf1, hits give low values 0.966 | locus YJL129C, strain trk1, hits give low values 0.969 | locus YJL134W, strain LCB3, hits give low values 0.986 | locus YJL154C, strain vps35, hits give low values 0.965 | locus YJL164C, strain tpk1, hits give low values 1 | locus YJL166W, strain qcr8, hits give low values 0.978 | locus YJL168C, strain set2, hits give low values 0.989 | locus YJL187C, strain SWE1 (second series), hits give low values 0.994 | locus YJL187C, strain SWE1, hits give low values 0.976 | locus YJR043C, strain POL32, hits give low values 0.982
